# MCL1-BIM inh = inhibitors of MCL1 binding to BIM-BH3, primary screen, biochemical, fluorescence polarization; AID 2057, 2009; GST-MCL1 / FITC-Bim-BH3 fluorescence polarization; hit rate 0.68% among 320,000; inhibition, % at 10.9 µM;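 active = inhibition above the mean inhibition of all tested compounds plus 3 SD, set per campaign, cut at about 40% in these data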;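 also: higher means more loss of mP so more displacement of Bim peptide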
# E coli Lon inh = inhibitors of E. coli Lon protease, primary screen, biochemical, fluorescence polarization. P0A9M0. purified E. coli Lon protease. inhibition, % at 7.94 µM. hit rate 0.42% among 360,000. AID 602123, 2011; in the data active = inhibition above about 13%, passing the limit was not always enough
# GLD-1 RNA inh = GLD-1/TGE RNA complex disruptors, primary screen, biochemical, fluorescence polarization; inhibition, % at 5.96 µM; purified GLD-1 + fluorescein TGE RNA; Female germline-specific tumor suppressor gld-1 (Caenorhabditis elegans), Q17339; hit rate 0.44% among 320,000;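 active = percent inhibition above a per-plate cutoff, the plate mean of test compounds plus 3 SD, cut at about 30% in these data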
# Target sequence (Q17339 whole entry, looked up): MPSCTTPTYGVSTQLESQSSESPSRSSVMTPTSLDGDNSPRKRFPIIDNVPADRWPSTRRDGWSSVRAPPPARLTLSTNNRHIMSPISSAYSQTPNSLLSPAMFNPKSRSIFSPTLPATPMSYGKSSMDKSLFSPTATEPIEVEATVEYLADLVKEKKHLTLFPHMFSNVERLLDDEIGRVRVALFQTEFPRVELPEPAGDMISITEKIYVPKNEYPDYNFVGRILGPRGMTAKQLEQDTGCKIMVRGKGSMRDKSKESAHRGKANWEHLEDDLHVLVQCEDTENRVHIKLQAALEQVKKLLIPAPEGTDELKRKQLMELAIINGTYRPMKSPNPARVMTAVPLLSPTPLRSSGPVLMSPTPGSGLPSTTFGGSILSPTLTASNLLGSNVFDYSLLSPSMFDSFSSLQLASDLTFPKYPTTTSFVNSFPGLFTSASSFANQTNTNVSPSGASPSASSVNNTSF
# MEX-5 binding = MEX-5 zinc finger RNA-binding disruptors – biochemical, C. elegans, fluorescence polarization, MLPCN library, primary screen | Zinc finger protein mex-5 (Caenorhabditis elegans), Q9XUB2 | MEX-5/FITC-TCR2 RNA binding; active compounds read low | activity score (negative = inhibition of binding), % at 10 µM | hit rate 0.38% among 300,000;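 active = inhibition past about -25% in most replicates, and total fluorescence under double the plate's negative control median, limit read from the data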
# Bcl-xL primary = inhibitors of human Bcl-xL, primary screen, biochemical, fluorescence polarization, HTS; Bcl-2-like protein 1 (Homo sapiens), Q07817; GST-Bcl-xL / FITC-Bim BH3 peptide fluorescence polarization; inhibition, % at 10.9 µM; hit rate 0.7% among 320,000; AID 2129, 2009;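 active = inhibition above the mean of all tested compounds plus 3 SD, cutoff set per campaign, cut at about 30% in these data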;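 also: inhibitors lower millipolarization by displacing the labeled peptide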
# EBV gp42 block = Epstein-Barr virus gp42 inhibitors, primary screen, biochemical, uHTS, fluorescence polarization; hit rate 0.42% among 220,000; AID 1085, 2008; Fluorescence polarization binding assay, mP read-out; inhibition, % (tested at 21.74 µM); in the data active = inhibition above about 50%
# Hits are given with their value; 0 = inactive; ? = inconclusive; - = no result given. Most compounds without a hit are left out; they make up all but 1.4% or so of the library.
SMILES,MCL1-BIM inh,E coli Lon inh,GLD-1 RNA inh,MEX-5 binding,Bcl-xL primary,EBV gp42 block
Cc1ccccc1NC(=O)C1Cc2ccccc2C(=O)O1 (stereo not given),0,0,0,0,0,0
CCN1CCN(Cc2c(O)ccc3c2O/C(=C\c2ccc(C)cc2)C3=O)CC1,0,0,0,-29,40,0
Cc1c(Br)cc(C(=O)O)c(C)c1C,0,0,0,0,0,0
COc1cccc(C2Nc3c(F)cc(Br)cc3C3C=CCC32)c1OC (stereo not given),0,0,0,0,0,0
CC1Cc2ccccc2N1CC(=O)Nc1cc(S(=O)(=O)N2CCOCC2)ccc1Cl (stereo not given),-,0,-,-,-,-
Cc1cc(C(=O)NNC(=O)c2cccc([N+](=O)[O-])c2)n[nH]1,0,0,0,-,0,-
CC(=O)Nc1ccc(C=NNc2ccc([N+](=O)[O-])cc2S(=O)(=O)Nc2ccccc2C(=O)O)cc1,-,0,0,-,-,-
CN(C)c1ccc(N=Cc2nc(-c3ccccc3)oc2O)cc1,0,0,0,-64.1,0,165.6
COc1ccc(N=C2NC(=O)S/C2=C\c2ccc(N(C)C)cc2)cc1,0,0,0,0,0,95
Cc1cccc(Oc2ccc(NC(=O)C3=CC=CN4CCS(=O)(=O)N=C34)cc2)c1,0,0,0,-,0,-
O=C(/C=C/c1ccc(N2CCC(c3ccccc3)=N2)cc1)c1ccccc1,0,-,0,0,34.1,53.3
CCCCN(C=O)c1c(CC)nc2ccc(C(=O)NCCCN3CCCC3=O)cn12,-,0,-,-,-,-
COC(=O)c1ccc(=O)c2nc3/c(=C/O)c(O)cc(=O)c3[nH]c12,97,0,0,-,90,98
O=C(NCC1CCCCC1)c1ccc(F)cc1Cl,0,0,0,0,0,-
CC(C)(C)NC(=O)CC1C[C@H](C(=O)N2CCCCC2)[C@@]2(C)c3[nH]c4ccccc4c3CCN2C1=O (stereo not given in full),-,0,0,-,-,-
CSc1ncccc1C(=O)NNC(=O)c1ccc(NS(=O)(=O)c2cccs2)cc1,0,0,0,0,0,-
COc1ccc(CNC(=O)COC(=O)c2cc(-c3ccco3)nc3ccccc23)cc1,-,-,-,-,-,0
O=C(CSc1nnc(Cc2cc(=O)[nH]c(=O)[nH]2)n1-c1ccc(F)cc1)NC1CCCC1,0,16.2,0,0,0,0
CCN(CC)C(=O)COc1ccc(-c2nnc(Nc3ccc(OC)c(C(=O)NC)c3)c3ccccc23)cc1,0,0,0,0,0,0
O=C(COC(=O)C1CC2CCCC(C1)C2=O)NNC(=O)c1ccc([N+](=O)[O-])cc1 (stereo not given),0,0,0,0,0,-
Cc1ccccc1S(=O)(=O)NNC(=O)C(=O)NNc1ccccn1,0,0,0,-25.6,0,0
N#CCC(N)=C(C#N)C#N,0,0,0,-37.6,0,0
O=C(NCc1ccccc1CN1CCCC1)c1ccc(S(=O)(=O)Nc2ccccc2)cc1,-,0,-,-,-,-
CCCCCn1nc(-c2ccccc2)c2nc3ccccc3nc21,0,0,0,?,0,161.2
Cc1cc(NC(=O)NN2CCOCC2)nn1-c1c(Cl)cccc1Cl,0,0,0,0,0,0
SMILES,MCL1-BIM inh,E coli Lon inh,GLD-1 RNA inh,MEX-5 binding,Bcl-xL primary,EBV gp42 block
COCCn1cnnc1SCC(=O)Nc1sc2c(c1C#N)CCC2,0,0,0,-,0,-
CC(=O)Nc1ccc(NC(=O)CSCCc2ccccn2)cc1,0,0,0,0,0,0
CCOc1ccc(C(=O)OCC(=O)NCCCc2ccccc2)cc1,0,0,0,0,116.4,-
O=C(CCl)NCCN1C(=O)S/C(=C\c2cccnc2)C1=O,0,0,0,-60,0,0
Cc1cnn(C(=O)c2cc(-c3ccccn3)nc3ccc(Cl)cc23)c1,0,0,0,0,31.1,0
O=C(c1ccco1)N1CCN(c2ncnc3c(-c4ccc(Cl)cc4)nsc23)CC1,0,0,0,-29.2,0,-
CCOC(=O)CC(=O)CSC1=C(C#N)C(c2ccccc2OC)CC(=O)N1 (stereo not given),0,0,0,0,31,0
Cc1cccc(CN2C(=O)N/C(=C/c3ccc(C)s3)C2=O)c1,0,0,0,-29,0,0
